Hits are enriched below; roughly 19% of the tested compounds scored in any of these assays.
TDP1 cell noCPT: qHTS for Inhibitors of human tyrosyl-DNA phosphodiesterase 1 (TDP1): qHTS in cells in absence of CPT. DT40 Tdp1-/- hTDP1 cells, no CPT, ATP luminescence, 48 h. Potency, µM (series often up to 46.2 µM), for inactives: at the top dose activity change, negative = growth inhibition, hits mostly inhibitors. AID 686978, 2013. actives 15% (n = 420,000); further: potency means the concentration at half of the fitted maximal effect; nearly all actives have a fitted effect of over 55% in size
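No-CPT arm: Tdp1-/-;hTDP1 DT40 cells (400/well) plus compounds, incubated ≥48 hr at 37 °C. Readout CellTiter-Glo luminescence.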
HT1080-NT tox: qHTS for induction of synthetic lethality in tumor cells producing 2HG: qHTS for the HT-1080-NT fibrosarcoma cell line; HT-1080-NT fibrosarcoma viability, CellTiter-Glo ATP luminescence, 48 h; Potency, µM (doses to about 46.1 µM), for inactives: at the highest dose activity, negative = less viability, actives largely listed as cytotoxic; actives 1.6% (n = 360,000);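 further: NT is the 2HG producing partner of a matched IDH1 knockdown line; potency means the concentration at half of the fitted maximal effect; 0% = DMSO-treated cells and -100% = media-only wells without cells; nearly all actives have a fitted effect of over 55% in size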
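Compounds were tested in concentration-response format on HT-1080-NT cells for 48 hours at 37 degrees C. Cell viability came from CellTiter-Glo luminescence; curves were classified by r2, response magnitude and activity.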
HT1080 IDH1KD tx: qHTS for induction of synthetic lethality in tumor cells producing 2HG: qHTS for the HT-1080-IDH1KD cell line; Potency, µM (highest dose often 46.1 µM), without a hit: top-dose activity, negative = toxicity, actives largely listed as cytotoxic; HT-1080 IDH1 knockdown viability, ATP luminescence, 48 h; actives 2% (n = 360,000);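 further: potency means the concentration at half of the fitted maximal effect; 0% = DMSO wells and -100% = cell-free medium wells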
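Knockdown cells (IDH1KD HT-1080) received compounds 2 h after plating at 750 cells/well and were kept 48 h at 37 °C in 5% FBS RPMI. A CellTiter-Glo luminescence read gave % activity for curve fitting.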
IL1B secr inh: qHTS for Inhibitors of Inflammasome Signaling: IL-1-beta AlphaLISA Primary Screen. actives 4.7% (n = 360,000). activity change, % at 57.5 µM. THP-1 LPS/ATP IL-1B secretion, AlphaLISA, 16 h; active compounds read low; in the data active means activity change below about -50%; inconclusive means mostly about -30% to -49%
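THP-1 cells pretreated 1 hr with compounds (up to 57.5 uM final), then stimulated with LPS (250 ng/mL final) plus ATP (1.25 mM final); secreted IL-1B measured by AlphaLISA after 16 hr, decreased signal indicating inhibition.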
ELG1 repair inh: qHTS screen for small molecules that inhibit ELG1-dependent DNA repair in human embryonic kidney (HEK293T) cells expressing luciferase-tagged ELG1; Potency, µM (titrated, usually from 46.1 µM), without a hit: at the highest dose activity change, negative = inhibition, usual class: inhibitors; AID 504467, 2011; actives 2.3% (n = 330,000); HEK293T ELG1-luciferase reporter, luminescence, 16 h; DNA damage induced by 5-fluorouridine; further: potency means the concentration at half of the fitted maximal effect; nearly all actives have a fitted effect of over 55% in size
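Reporter activity after DNA damage by 5-fluorouridine is monitored. Compound-treated cells incubate 16 hr at 37 °C, then ONE-Glo is added for 30 min before luminescence reading.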
DT40 TDP1 CPT: qHTS for Inhibitors of human tyrosyl-DNA phosphodiesterase 1 (TDP1): qHTS in cells in presence of CPT; Potency, µM (doses to about 46.2 µM), for the others: at the highest dose activity change, negative = growth inhibition, usual class: inhibitors; actives 12% (n = 420,000); AID 686979, 2013; chicken DT40 Tdp1-/-;hTDP1 cells + 20 nM CPT, ATP luminescence, 48 h; further: potency means the concentration at half of the fitted maximal effect; nearly all actives have a fitted effect of over 55% in size
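Chicken DT40 Tdp1-/- cells stably complemented with human TDP1 were seeded at 400 cells/well in medium containing 20 nM camptothecin, exposed to pin-transferred compounds, and grown at 37 °C for at least 48 hr. Viability was read as ATP luminescence.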
* hit, by the source's call. Unless noted, the call rests on the fitted dose curve; in most records, active means well fitted curve in the direction sought with a large enough effect; inconclusive means small, poorly fitted or top-dose-only effect, or another doubt; inactive means no such curve, though single readings can be large; an effect the other way counts as inactive or inconclusive. Unless noted, on the % scale 0 is the no-effect control and ±100 the full control effect.

Cn1c(=O)[nH]c(=O)c2c1nc(CN1CCN(c3cccc(Cl)c3)CC1)n2CCCc1ccccc1 was read as TDP1 cell noCPT inconclusive, HT1080-NT tox -1%, HT1080 IDH1KD tx -2%, IL1B secr inh -13, ELG1 repair inh 9.2µM* and DT40 TDP1 CPT inconclusive.
Screening O=C(Nc1ccc2nc(SCC(=O)N3CCOCC3)sc2c1)c1ccc(F)cc1 returned TDP1 cell noCPT 12µM* and DT40 TDP1 CPT 16µM*.
Screening COc1ccc(C)cc1NC(=O)CN(C)S(=O)(=O)c1ccc2c(c1)CC(C)N2C(C)=O (configuration not stated) returned TDP1 cell noCPT inconclusive, HT1080-NT tox 10%, HT1080 IDH1KD tx 9%, IL1B secr inh 18, ELG1 repair inh inconclusive and DT40 TDP1 CPT 23µM*.
CCN(CC(=O)Nc1ccccc1C(F)(F)F)C(=O)c1ccc(NC(=O)c2cccs2)cc1 was read as TDP1 cell noCPT 21µM*, HT1080-NT tox -1%, HT1080 IDH1KD tx 7%, IL1B secr inh -17 and DT40 TDP1 CPT 15µM*.
Screening O=S(=O)(O)c1ccc(O)cc1 returned TDP1 cell noCPT 3% and DT40 TDP1 CPT 9%.
CN(C)c1ccc(/C=C/c2ccnc3c(N)cccc23)cc1 was read as TDP1 cell noCPT 1.4µM* and DT40 TDP1 CPT 2µM*.
`CCN(c1ncnc2c1c(-c1ccccc1)cn2-c1ccccc1)C1CCCCC1` gave TDP1 cell noCPT 0% and DT40 TDP1 CPT -20%.
For CC1=NN(c2ccccc2)C(=O)/C1=C\c1cc(C)n(-c2ccccc2)c1C the results were TDP1 cell noCPT 23µM*, HT1080-NT tox 10%, HT1080 IDH1KD tx 6%, IL1B secr inh inactive, ELG1 repair inh inconclusive and DT40 TDP1 CPT inconclusive.
CC1CCc2nc(NC(=O)c3ccco3)sc2C1 (configuration not stated) was read as TDP1 cell noCPT inconclusive, HT1080-NT tox -14%, HT1080 IDH1KD tx -15%, IL1B secr inh -25, ELG1 repair inh inconclusive and DT40 TDP1 CPT inconclusive.
For O=C(N/N=C/c1cccnc1)c1ccccc1Cl the results were TDP1 cell noCPT -25%, HT1080-NT tox 4%, HT1080 IDH1KD tx 17%, IL1B secr inh 32, ELG1 repair inh inconclusive and DT40 TDP1 CPT 4%.
For COc1ccc([C@H]2N[C@]3(CCCN(Cc4ccc(C(F)(F)F)cc4)C3=O)[C@H]3C(=O)N(Cc4ccccc4)C(=O)[C@@H]23)cc1 the results were TDP1 cell noCPT 18µM*, HT1080-NT tox -27%, HT1080 IDH1KD tx inconclusive, IL1B secr inh 0 and DT40 TDP1 CPT inconclusive.
`CC1(Cc2cccc(C(F)(F)F)c2)C(=O)Nc2ccc(-c3ccc(F)c(Cl)c3)cc21` (configuration not stated) gave TDP1 cell noCPT 23µM*, HT1080-NT tox inconclusive, HT1080 IDH1KD tx inconclusive, IL1B secr inh -70* and DT40 TDP1 CPT inconclusive.
Screening CCOC(=O)N1C2=NC(C(=O)OC)=C(C(=O)OC)[C@@H]3N(C)c4ccc(OC)cc4[C@]23C[C@H]1C(=O)OC returned TDP1 cell noCPT inconclusive, HT1080-NT tox 3%, HT1080 IDH1KD tx 4%, IL1B secr inh 5 and DT40 TDP1 CPT inconclusive.
Screening COc1cccc(C=NC=Nc2cccc(OC)c2)c1 returned TDP1 cell noCPT -22% and DT40 TDP1 CPT 0%.
CCn1c(SCc2ccccc2)nnc1-c1nonc1NC(C)=O was read as TDP1 cell noCPT -23% and DT40 TDP1 CPT -25%.
`COc1ccc(-n2c(=O)c(-c3cccs3)nc3cnc(Oc4ccccc4)nc32)cc1` gave TDP1 cell noCPT -16% and DT40 TDP1 CPT 2%.
Cc1cc(N/N=C/c2c(O)ccc3ccccc23)nc(-c2ccccc2O)n1 was read as TDP1 cell noCPT 2.6µM*, HT1080-NT tox inconclusive, HT1080 IDH1KD tx inconclusive, IL1B secr inh 27, ELG1 repair inh 23µM* and DT40 TDP1 CPT 8.2µM*.
For CCCCCCCCCCCCCCCCCCN(CCCCCCCCCCCCCCCCCC)c1ccc(/C=C/c2ccnc3ccccc23)cc1 the results were TDP1 cell noCPT -4% and DT40 TDP1 CPT -9%.
For Cc1ccc(C)c(NC(=O)NCCN2CCCCC2)c1 the results were TDP1 cell noCPT 11%, HT1080-NT tox 11%, HT1080 IDH1KD tx 13%, IL1B secr inh -7, ELG1 repair inh -2% and DT40 TDP1 CPT 25%.
CC(=O)NC(C)(c1ccccc1)c1nc(-c2cncnc2)cs1 (configuration not stated) was read as TDP1 cell noCPT -5%, HT1080-NT tox 13%, HT1080 IDH1KD tx 1%, IL1B secr inh 30 and DT40 TDP1 CPT -11%.
For COc1ccccc1NC(=O)C(C(C)C)N1C(=O)c2ccccc2C1=O (configuration not stated) the results were TDP1 cell noCPT 3%, HT1080-NT tox 1%, HT1080 IDH1KD tx 12%, IL1B secr inh 7, ELG1 repair inh 13% and DT40 TDP1 CPT 2%.
`CSc1ccc(CN2CCC(C)(Oc3ccc(F)cc3)C2)cc1` (configuration not stated) gave TDP1 cell noCPT inconclusive, HT1080-NT tox inconclusive, HT1080 IDH1KD tx -2%, IL1B secr inh 3 and DT40 TDP1 CPT inconclusive.
O=C1c2ccccc2C(=O)c2c(O)c(O)cc(O)c21 was read as TDP1 cell noCPT inconclusive, HT1080-NT tox 9.2µM*, HT1080 IDH1KD tx inconclusive, IL1B secr inh -12, ELG1 repair inh -15% and DT40 TDP1 CPT inconclusive.
For CC(=O)NC(C)(c1ccccc1)c1nc(-c2csc3ccccc23)cs1 (configuration not stated) the results were TDP1 cell noCPT 16µM*, HT1080-NT tox inconclusive, HT1080 IDH1KD tx -9%, IL1B secr inh -23 and DT40 TDP1 CPT 21µM*.
